In PubChem BioAssay (NCATS):
Inconclusive results are not listed. Activity calls are given as the source filed them. Calls follow the shape of the dose curve; as a rule, active = well fitted curve in the direction sought with a large enough effect; inconclusive = small, poorly fitted or top-dose-only effect, or another doubt; inactive = no such curve, though single readings can be large; an effect the other way counts as inactive or inconclusive.

How the values were obtained:
[1] = target: Thioredoxin reductase 1, cytoplasmic (Rattus norvegicus) (UniProt O89049); test: qHTS Assay for Substrates of Mammalian Selenoprotein Thioredoxin Reductase 1 (TrxR1) (AID 488772);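 also: series mostly up to about 57 µM; a drop in NADPH fluorescence below the no-compound background marks a TrxR1 substrate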
Sequence of Thioredoxin reductase 1, cytoplasmic (Rattus norvegicus) (O89049 whole entry, looked up): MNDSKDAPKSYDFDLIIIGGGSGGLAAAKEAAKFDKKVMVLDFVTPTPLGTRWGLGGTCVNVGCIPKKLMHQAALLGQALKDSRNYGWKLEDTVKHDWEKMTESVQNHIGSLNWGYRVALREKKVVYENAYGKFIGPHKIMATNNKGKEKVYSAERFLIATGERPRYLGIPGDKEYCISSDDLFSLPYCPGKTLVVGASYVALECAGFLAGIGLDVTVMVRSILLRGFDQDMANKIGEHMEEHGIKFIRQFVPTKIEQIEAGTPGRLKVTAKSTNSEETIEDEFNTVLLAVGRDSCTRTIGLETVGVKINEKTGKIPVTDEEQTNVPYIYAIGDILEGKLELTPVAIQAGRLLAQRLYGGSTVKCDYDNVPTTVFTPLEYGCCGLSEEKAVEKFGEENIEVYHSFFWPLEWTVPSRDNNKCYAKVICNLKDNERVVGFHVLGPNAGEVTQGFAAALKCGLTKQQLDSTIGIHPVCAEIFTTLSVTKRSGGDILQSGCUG
Method in brief: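 In this dual-purpose format, potential substrates are identified from the first fluorescence read after selenite addition, not from the 8-minute delta. Rat enzyme is preincubated with NADPH and then with compound at ~22 deg C.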

[2] = target: Thioredoxin reductase 1, cytoplasmic (Rattus norvegicus) (UniProt O89049); test: qHTS Assay for Inhibitors of Mammalian Selenoprotein Thioredoxin Reductase 1 (TrxR1) (AID 488773); conditions: Potency: inhibition;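 also: drop in NADPH fluorescence over an 8 min run after selenite addition; series mostly up to about 57 µM; nearly all actives have a fitted effect of over 40% in size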
Method in brief: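 Inhibition is scored from the loss of NADPH fluorescence between first and last reads of an 8-min kinetic run. Selenite (400 uM) was the substrate, added after 15 min compound preincubation at room temperature.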

[3] = target: Flap endonuclease 1 (Homo sapiens) (UniProt P39748); test: qHTS Validation Assay for the Inhibitors of Human Flap endonuclease 1 (FEN1) (AID 488816)
Sequence of Flap endonuclease 1 (Homo sapiens) (P39748 whole entry, looked up): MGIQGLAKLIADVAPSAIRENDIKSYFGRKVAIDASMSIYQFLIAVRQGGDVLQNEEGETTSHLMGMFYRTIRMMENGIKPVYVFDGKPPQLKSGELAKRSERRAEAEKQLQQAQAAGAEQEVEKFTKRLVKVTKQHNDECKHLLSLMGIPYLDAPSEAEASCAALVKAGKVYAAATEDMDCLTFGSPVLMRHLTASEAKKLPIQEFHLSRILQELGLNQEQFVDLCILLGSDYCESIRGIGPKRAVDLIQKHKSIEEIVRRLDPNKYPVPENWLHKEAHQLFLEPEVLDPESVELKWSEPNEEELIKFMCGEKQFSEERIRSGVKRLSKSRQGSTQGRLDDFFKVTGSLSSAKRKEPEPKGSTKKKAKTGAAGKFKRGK
Method in brief: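 Enzyme reagent 10 nM; cpds pinned; 15 min RT preinc.; substrate 50 nM final; reads t=0 and 15 min; no-enzyme buffer wells as neg. control; normalized data, 4-parameter Hill fit.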

[4] = target: M-phase phosphoprotein 8 (Homo sapiens) (UniProt Q99549); test: qHTS Validation Assay for Inhibitors for MPP8 Chromodomain Interactions with Methylated Histone Tails (AID 488949);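 also: 50 nM MPP8 with 50 nM peptide preformed then compounds added for 30 min; AlphaScreen signal from MPP8 chromodomain bound to biotinylated H3K9me3 peptide; top concentration of the series differs between compounds; nearly all actives have a fitted effect of over 55% in size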
Sequence of M-phase phosphoprotein 8 (Homo sapiens) (Q99549 whole entry, looked up): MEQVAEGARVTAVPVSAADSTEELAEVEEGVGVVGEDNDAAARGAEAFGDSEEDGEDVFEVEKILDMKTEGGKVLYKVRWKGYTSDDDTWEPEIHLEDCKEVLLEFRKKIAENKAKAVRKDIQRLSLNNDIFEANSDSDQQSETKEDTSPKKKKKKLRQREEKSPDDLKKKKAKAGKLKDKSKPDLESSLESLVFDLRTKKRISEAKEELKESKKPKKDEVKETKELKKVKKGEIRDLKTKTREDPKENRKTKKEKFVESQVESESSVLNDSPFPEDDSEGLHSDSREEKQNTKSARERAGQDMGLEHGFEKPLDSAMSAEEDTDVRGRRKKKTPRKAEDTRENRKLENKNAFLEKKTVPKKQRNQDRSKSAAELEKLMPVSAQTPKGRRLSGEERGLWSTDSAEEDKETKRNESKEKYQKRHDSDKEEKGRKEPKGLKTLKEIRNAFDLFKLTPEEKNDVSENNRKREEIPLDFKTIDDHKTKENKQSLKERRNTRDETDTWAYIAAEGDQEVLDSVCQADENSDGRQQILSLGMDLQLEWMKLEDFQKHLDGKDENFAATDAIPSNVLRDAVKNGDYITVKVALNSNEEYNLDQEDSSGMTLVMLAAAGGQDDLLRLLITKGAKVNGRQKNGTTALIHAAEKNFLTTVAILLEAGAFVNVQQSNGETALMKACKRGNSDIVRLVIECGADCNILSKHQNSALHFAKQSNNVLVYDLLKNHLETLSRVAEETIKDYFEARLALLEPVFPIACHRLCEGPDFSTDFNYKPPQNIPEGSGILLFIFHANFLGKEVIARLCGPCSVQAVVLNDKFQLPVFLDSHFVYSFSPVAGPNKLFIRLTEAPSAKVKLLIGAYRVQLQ
Method in brief: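 50 nM MPP8 + 50 nM b-H3K9me3 peptide, PBS pH 7.4/0.01% Tween-20, 30 min RT; + cpd 30 min RT; + AlphaScreen donor/Ni-chelate acceptor beads 10 ug/mL final, 30 min dark; luminescence read.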

[5] = target: Methanococcus maripaludis chaperonin (MmCpn) (UniProt Q6LX38); test: High-Throughput Screening for Modulators of Cytosolic Chaperonin Activity: MmCpn Primary Screen (AID 488978);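 also: 50 nM MmCpn enzyme hydrolysing 30 µM ATP at 37 °C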
Sequence of Methanococcus maripaludis chaperonin (MmCpn) (Q6LX38 1-543): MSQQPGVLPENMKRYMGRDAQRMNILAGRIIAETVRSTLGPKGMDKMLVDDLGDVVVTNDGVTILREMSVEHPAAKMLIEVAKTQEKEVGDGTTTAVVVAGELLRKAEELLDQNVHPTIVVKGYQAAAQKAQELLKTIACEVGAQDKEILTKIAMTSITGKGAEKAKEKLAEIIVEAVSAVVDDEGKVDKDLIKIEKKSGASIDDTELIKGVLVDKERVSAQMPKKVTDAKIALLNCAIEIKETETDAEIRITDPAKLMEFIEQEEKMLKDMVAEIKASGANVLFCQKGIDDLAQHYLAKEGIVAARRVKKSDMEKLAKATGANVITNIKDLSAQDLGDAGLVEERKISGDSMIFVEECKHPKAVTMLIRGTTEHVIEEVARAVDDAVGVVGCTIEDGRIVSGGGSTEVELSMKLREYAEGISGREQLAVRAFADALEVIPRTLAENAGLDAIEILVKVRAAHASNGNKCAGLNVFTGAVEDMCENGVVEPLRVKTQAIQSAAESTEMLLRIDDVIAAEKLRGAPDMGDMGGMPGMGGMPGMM
Method in brief: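 Steps: chaperonin 50 nM final; add compound, 5 min RT; start with ATP, 30 uM final; hold 10 min at 37C; add ADP Transcreener HTRF reagent, 5 min; read ex 320, em 590 and 665 nm.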

[6] = target: Thyrotropin receptor (Homo sapiens) (UniProt P16473); test: qHTS Assay for Antagonists of the Thyroid Stimulating Hormone Receptor (AID 488980); also: series mostly up to about 58 µM
Sequence of Thyrotropin receptor (Homo sapiens) (P16473 whole entry, looked up): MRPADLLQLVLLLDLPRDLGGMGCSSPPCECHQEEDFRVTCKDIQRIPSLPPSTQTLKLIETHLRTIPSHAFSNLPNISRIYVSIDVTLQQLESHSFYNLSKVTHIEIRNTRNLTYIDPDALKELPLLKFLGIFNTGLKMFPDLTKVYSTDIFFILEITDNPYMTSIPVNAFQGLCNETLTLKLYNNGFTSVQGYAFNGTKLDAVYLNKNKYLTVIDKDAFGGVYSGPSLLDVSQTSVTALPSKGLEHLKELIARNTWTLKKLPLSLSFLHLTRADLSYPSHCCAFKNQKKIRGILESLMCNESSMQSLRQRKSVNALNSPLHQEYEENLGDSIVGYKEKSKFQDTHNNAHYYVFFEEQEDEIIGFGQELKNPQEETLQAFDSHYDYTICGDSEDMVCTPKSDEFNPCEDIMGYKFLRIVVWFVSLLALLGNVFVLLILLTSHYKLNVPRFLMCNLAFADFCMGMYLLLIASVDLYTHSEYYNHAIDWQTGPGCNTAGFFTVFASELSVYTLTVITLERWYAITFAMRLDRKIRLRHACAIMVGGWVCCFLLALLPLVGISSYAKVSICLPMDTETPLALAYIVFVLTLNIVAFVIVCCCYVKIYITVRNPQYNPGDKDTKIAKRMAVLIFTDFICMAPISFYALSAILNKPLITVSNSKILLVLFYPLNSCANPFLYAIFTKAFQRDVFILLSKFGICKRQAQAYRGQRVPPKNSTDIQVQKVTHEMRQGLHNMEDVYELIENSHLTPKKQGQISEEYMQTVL
Method in brief: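 Readout is cAMP by HTRF competition between cellular cAMP and cAMP-d2 for a cryptate-labelled antibody. Antagonism was assessed in TSHR-transfected HEK293 cells stimulated with 4 nM TSH (EC80, final) in the presence of RO 20-1724.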

[7] = target: D(1A) dopamine receptor (Homo sapiens) (UniProt P21728); test: HTS Assay for Allosteric Agonists of the Human D1 Dopamine Receptor: Primary Screen for Potentiators (AID 488982)
Sequence of D(1A) dopamine receptor (Homo sapiens) (P21728 whole entry, looked up): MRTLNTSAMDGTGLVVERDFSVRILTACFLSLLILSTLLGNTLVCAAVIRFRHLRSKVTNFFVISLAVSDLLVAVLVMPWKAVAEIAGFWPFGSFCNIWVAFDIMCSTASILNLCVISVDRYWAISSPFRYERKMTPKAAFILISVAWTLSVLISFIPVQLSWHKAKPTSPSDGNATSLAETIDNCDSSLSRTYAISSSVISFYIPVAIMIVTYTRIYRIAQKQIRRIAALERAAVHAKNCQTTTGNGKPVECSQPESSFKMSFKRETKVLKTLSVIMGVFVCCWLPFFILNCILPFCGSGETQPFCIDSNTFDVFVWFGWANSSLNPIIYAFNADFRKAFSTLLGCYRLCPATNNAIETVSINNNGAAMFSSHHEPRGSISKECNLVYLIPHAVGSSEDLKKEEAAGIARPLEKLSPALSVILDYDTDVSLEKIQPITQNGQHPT
Method in brief: (§1)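 Tetracycline-induced HEK293 Trex D1 cells with forced coupling to calcium, loaded with no-wash calcium dye; kinetic fluorescence read 180 s after compound addition for agonism, then a further 180 s after an EC20 dopamine challenge for potentiation.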

[8] = target: Chromobox protein homolog 1 (Homo sapiens) (UniProt P83916); test: qHTS Validation Assay for Inhibitors of HP1-beta Chromodomain Interactions with Methylated Histone Tails (AID 488953);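 also: loss of AlphaScreen luminescence from HP1-beta binding biotinylated H3K9me3 peptide; series mostly up to about 110 µM; nearly all actives have a fitted effect of over 50% in size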
Sequence of Chromobox protein homolog 1 (Homo sapiens) (P83916 whole entry, looked up): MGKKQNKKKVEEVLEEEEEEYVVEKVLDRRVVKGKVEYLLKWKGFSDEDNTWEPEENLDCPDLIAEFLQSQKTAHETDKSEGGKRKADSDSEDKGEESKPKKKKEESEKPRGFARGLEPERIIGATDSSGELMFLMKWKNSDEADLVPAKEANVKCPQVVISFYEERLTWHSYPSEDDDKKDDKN
Method in brief: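 AlphaScreen proximity readout: streptavidin donor and Ni-chelate acceptor beads, 10 ug/mL final, 30 min dark, RT. Complex of 50 nM HP1-beta and 50 nM b-H3(1-18)K9me3 formed 30 min, then compound-treated 30 min; PBS pH 7.4/0.01% Tween-20.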

[9] = target: D(1A) dopamine receptor (Homo sapiens) (UniProt P21728); test: HTS Assay for Allosteric Agonists of the Human D1 Dopamine Receptor: Primary Screen for Agonists (AID 488981)
Method in brief: as §1

[10] = target: Transient receptor potential cation channel subfamily V member 1 (Homo sapiens) (UniProt Q8NER1); test: HTS Assay for Compounds that Act as Enhancers of the Vanilloid Receptor 1 (AID 488979)
Sequence of Transient receptor potential cation channel subfamily V member 1 (Homo sapiens) (Q8NER1 whole entry, looked up): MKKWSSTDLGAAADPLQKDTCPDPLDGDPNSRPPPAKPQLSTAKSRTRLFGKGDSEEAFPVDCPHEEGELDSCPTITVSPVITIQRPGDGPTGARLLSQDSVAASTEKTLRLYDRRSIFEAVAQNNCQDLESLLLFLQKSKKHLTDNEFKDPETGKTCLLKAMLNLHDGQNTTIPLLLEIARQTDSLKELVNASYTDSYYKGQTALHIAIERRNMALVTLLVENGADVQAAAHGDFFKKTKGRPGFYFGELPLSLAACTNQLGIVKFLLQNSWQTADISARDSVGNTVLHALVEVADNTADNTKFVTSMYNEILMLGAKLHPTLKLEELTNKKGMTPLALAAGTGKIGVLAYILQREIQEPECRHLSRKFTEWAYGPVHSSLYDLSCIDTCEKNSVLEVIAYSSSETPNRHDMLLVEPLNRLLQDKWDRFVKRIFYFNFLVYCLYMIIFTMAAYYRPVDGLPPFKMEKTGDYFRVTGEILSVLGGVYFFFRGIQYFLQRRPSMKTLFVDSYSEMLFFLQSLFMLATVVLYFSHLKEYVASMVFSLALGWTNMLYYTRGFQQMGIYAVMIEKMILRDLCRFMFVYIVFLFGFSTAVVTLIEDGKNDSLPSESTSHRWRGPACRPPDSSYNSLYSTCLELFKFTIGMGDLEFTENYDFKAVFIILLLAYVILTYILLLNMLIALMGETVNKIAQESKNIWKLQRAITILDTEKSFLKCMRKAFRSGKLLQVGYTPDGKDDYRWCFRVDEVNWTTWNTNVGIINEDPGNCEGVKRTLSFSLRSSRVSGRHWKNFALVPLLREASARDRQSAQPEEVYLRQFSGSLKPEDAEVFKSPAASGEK
Method in brief: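 TRPV1 cells loaded with Fluo-8 calcium dye; compound added and Ca2+ signal (ex 480/em 520 nm) followed 3 min, then capsaicin at EC20 added and read 2 more min to detect enhancement.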

Measured: Potency

CNCCC(Oc1ccc(C(F)(F)F)cc1)c1ccccc1 (stereo not drawn)
not listed: [8] | [9] | [10]
inactive: all other assays above

CC[C@H]1CN2CCc3cc(OC)c(OC)cc3[C@@H]2C[C@@H]1C[C@H]1NCCc2cc(OC)c(OC)cc21
not listed: [3] | [6] | [10]
inactive: all other assays above

CN(C)CCC=C1c2ccccc2CCc2ccccc21
inactive: [1] | [2] | [3] | [5] | [6] | [9]

C[C@H]1O[C@@H](n2cc(F)c(=O)[nH]c2=O)[C@H](O)[C@@H]1O
inactive: [4] | [10] | [6]
